Screening results: PubChem BioAssay, several laboratories
AI-2 QS mod: modulators of Vibrio harveyi AI-2 quorum sensing system; Vibrio harveyi JMH597 AI-2 luminescence/OD600 ratio, 9 h; hits give low values; strain lacks LuxN and CqsS sensors; 0 = neutral-control median; activity change, % at 7.5 µM; actives 0.4% (n = 300,000); AID 2094; in the data active = activity change below about -75%, passing the limit was not always enough;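 also: luminescence divided by OD600 gain over 9 h not by final OD600 alone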
Tat transport: E. coli Tat transport inhibition; inhibition, % at 10 µM; actives 0.036% (n = 340,000); AID 488895; E. coli MC4100 TorA-mCherry Tat export, fluorescence;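 active = mean replicate inhibition at least 50% and at least half of replicates individually reaching 50%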;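 also: exported cargo escapes ClpAP degradation while cytoplasmic cargo is degraded and loses fluorescence; 0% = median of neutral control wells and 100% = median of NaSCN control wells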
E coli growth-1: bacterial growth inhibition, counter-screen for AddAB inhibitors. inhibition, % at 11.9 µM. AID 449728. E. coli V3065 growth, OD600 absorbance, 18 h. actives 0.27% (n = 330,000);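 active = inhibition above the campaign's mean inhibition across all tested compounds plus 3 SD, cut at about 9.9% in these data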;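 also: uninfected addAB+ strain grown without phage in ampicillin broth; 0% = DMSO wells and 100% = ciprofloxacin 0.95 µg/ml wells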
AddAB inh: less growth of phage-infected E. coli with AddAB; inhibition, % at 11.9 µM; actives 0.29% (n = 330,000); E. coli expressing H. pylori AddAB, absorbance growth; in the data active = inhibition above about 12%;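 also: 0% = vehicle wells of infected cells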
phage Ecoli inh: E. coli growth loss with phage present | growth absorbance | inhibition, % at 11.9 µM | actives 0.26% (n = 360,000); in the data active = inhibition above about 11%
E coli growth-2: blocks Escherichia coli growth; AID 1053175; actives 0.21% (n = 330,000); OD600, 23 h; hits give low values; OD600 absorbance (test concentration not listed);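 active = OD600 absorbance below the run mean of sample wells minus 3.6 SD, in any replicate, cut at about 0.56 in these data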
AddAB conf: growth loss of T4-infected E. coli expressing H. pylori AddAB, confirmed; actives 64% (n = 880); E. coli V3065 expressing H. pylori AddAB, T4 phage, OD; T4 phage with gene 2 nonsense mutations; inhibition, % at 11.9 µM; shares compounds with AddAB inh; AID 488942;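 active = mean inhibition above a set limit taken from the earlier primary screen, cut at about 13% in these data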;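 also: higher means less bacterial growth since AddAB block lets phage replicate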
RecBCD counter: counter-screen: growth loss of RecBCD+ E. coli with mutant T4 phage; inhibition, % at 11.9 µM; actives 73% (n = 880); shares compounds with AddAB inh; AID 488955; E. coli V66 + mutant T4 phage, OD growth;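 active = mean inhibition above the mean of solvent-only control wells plus 3 SD, cut at about 4% in these data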;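 also: optical density read after an 18 h incubation at 37 °C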
bact viab count: reduces bacterial viability, AddAB inhibitor counter-screen; absorbance (AddAB counterscreen); inhibition, % at 11.9 µM; actives 35% (n = 880); shares compounds with AddAB inh; in the data active = inhibition above about 25%
RecBCD conf: confirmation: growth loss of phage-infected RecBCD+ E. coli (RecBCD inhibitor screen); shares compounds with phage Ecoli inh; E. coli V66 + T4 2- phage, growth OD; inhibition, % at 11.9 µM; actives 45% (n = 890); AID 651982;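 active = mean inhibition over triplicates exceeding the hit threshold derived in the original primary screen, cut at about 11% in these data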
Ecoli viability: counter-screen for RecBCD inhibitors: inhibitors of bacterial viability; shares compounds with phage Ecoli inh; AID 651983; inhibition, % at 11.9 µM; actives 29% (n = 890); E. coli viability, absorbance (OD) growth; in the data active = inhibition above about 20%;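 also: E. coli strain V66 grown with compound alone and no phage infection; 0% = bacteria with DMSO vehicle only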
AddAB counter: growth loss of phage-infected AddAB E. coli, RecBCD counter-screen; inhibition, % at 11.9 µM; AID 651984; E. coli expressing H. pylori AddAB + T4 phage, OD growth; gene 2 mutant T4, recBCD-deleted host; shares compounds with phage Ecoli inh; actives 45% (n = 890);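 active = mean inhibition above the solvent-only control wells' mean plus 3 SD, cut at about 22% in these data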;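 also: higher means less bacterial growth from phage killing when AddAB is blocked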
Active calls of the source: *; ! = not active in a repeat. A selection: hits, their analogues and other compounds. The true share with any hit is near 0.79%.

Screening CC(C)(C)OC(=O)NCc1ccc(NC(=O)c2nc[nH]c2C(=O)NC(Cc2ccccc2)C(=O)OC(C)(C)C)cc1 (configuration not stated) returned E coli growth-2 0.732.
For Oc1c(C(c2ccccc2Cl)N2CCCC2)ccc2cccnc12 (configuration not stated) the results were AI-2 QS mod inconclusive, Tat transport 10.3, E coli growth-1 24.1*, AddAB inh 24.9*, phage Ecoli inh 15.6*, E coli growth-2 0.376*, AddAB conf 12.9*, RecBCD counter 12.4*, bact viab count 1.5, RecBCD conf 3.8, Ecoli viability 5.8 and AddAB counter 16.4.
For O=C(CSc1nc2ccccc2[nH]1)Nc1ccc(N2CCOCC2)cc1 the results were AI-2 QS mod 15.1, Tat transport -16.1, E coli growth-1 13.8*, AddAB inh 25.1*, phage Ecoli inh 13.3*, E coli growth-2 0.596, AddAB conf 13.5*, RecBCD counter 16.9*, bact viab count 15.3, RecBCD conf 7.8, Ecoli viability 11.7 and AddAB counter 13.3.
O=C(Nc1nc(-c2ccccn2)cs1)c1ccco1 was read as AI-2 QS mod 31.7, Tat transport -1.3, E coli growth-1 -5.0, AddAB inh -3.2, phage Ecoli inh -4.9 and E coli growth-2 0.651.
Screening N#C/C(=C(/O)c1ccc([N+](=O)[O-])o1)c1nc2ccccc2[nH]1 returned AI-2 QS mod 22.6, Tat transport 4.8, E coli growth-1 13.5*, AddAB inh 19.2*, phage Ecoli inh 13.4*, E coli growth-2 0.466*, AddAB conf 95.8*, RecBCD counter 63.2*, bact viab count 97.8*, RecBCD conf 34.9*, Ecoli viability 64.0* and AddAB counter 100.6*.
Screening CC(Cc1ccccc1)=NNC(=O)CNC(=O)c1ccc(Cl)cc1Cl returned E coli growth-2 0.702.
For CC(=O)c1ccc(NC(=O)C2CC(c3ccc(F)cc3)=NO2)cc1 (configuration not stated) the results were AI-2 QS mod 7.0, Tat transport 5.5, E coli growth-1 0.6, AddAB inh 0.2, phage Ecoli inh 1.8 and E coli growth-2 0.673.
C[C@H]1c2cccc(O)c2C(O)=C2C(=O)C3(O)C(O)=C(C(N)=O)C(=O)[C@@H](N(C)C)[C@@H]3[C@@H](O)[C@@H]21 (some centres not stated) was read as Tat transport 151.6*, E coli growth-1 97.1*, AddAB inh 95.7*, phage Ecoli inh 101.2*, AddAB conf 101.3*, RecBCD counter 100.0*, bact viab count 101.2*, RecBCD conf 102.6*, Ecoli viability 103.9* and AddAB counter 103.7*.
`CCOc1ccc2oc(C(=O)NNC(=O)c3ccccc3O)c(C)c2c1` gave AI-2 QS mod -6.2, Tat transport -7.6, E coli growth-1 25.5*, AddAB inh 25.0*, phage Ecoli inh 20.5*, E coli growth-2 0.682, AddAB conf 14.7*, RecBCD counter 20.5*, bact viab count 14.9, RecBCD conf 7.7, Ecoli viability 10.9 and AddAB counter 19.5.
Screening COC(=O)c1c(NC(=O)c2ccc([N+](=O)[O-])o2)sc2c1CCN(C(C)C)C2 returned AI-2 QS mod -89.8*, Tat transport 26.0, E coli growth-1 100.1*, AddAB inh 101.4*, phage Ecoli inh 30.7*, AddAB conf 98.4*, RecBCD counter 98.4*, bact viab count 99.2*, RecBCD conf 100.2*, Ecoli viability 101.5* and AddAB counter 102.3*.
For O=C(NNC(=O)c1ccccc1O)c1cc2ccccc2o1 the results were AI-2 QS mod 16.4, Tat transport 2.7, E coli growth-1 12.9*, AddAB inh 19.7*, phage Ecoli inh 11.0*, E coli growth-2 0.545, AddAB conf 10.0, RecBCD counter 11.2*, bact viab count 8.3, RecBCD conf 7.7, Ecoli viability 10.4 and AddAB counter 3.7.
COc1ccc(N2C(=O)N3C4c5ccccc5OCC4C(c4ccccc4)[C@@]3(C)C2=O)cc1 (some centres not stated) was read as E coli growth-2 0.679.
Screening Cc1c(C(=O)NNC(=O)c2ccccc2O)oc2ccc(Br)cc12 returned AI-2 QS mod 17.4, Tat transport -1.5, E coli growth-1 19.3*, AddAB inh 21.1*, phage Ecoli inh 12.7*, E coli growth-2 0.715, AddAB conf 17.4*, RecBCD counter 17.1*, bact viab count 15.4, RecBCD conf 8.0, Ecoli viability 9.9 and AddAB counter 10.5.
Cc1cc(C=NNC(=O)CC2(C)OCCO2)c(C)n1-c1cc(Cl)cc(Cl)c1 was read as E coli growth-2 0.744.
`Nc1c(Cl)ncnc1N/N=C/c1ccnc2ccccc12` gave AI-2 QS mod 12.0, Tat transport -3.2, E coli growth-1 -1.5, AddAB inh 2.7 and phage Ecoli inh 2.7.
For CC(=O)c1sc(NN=Cc2ccc(N(C)C)cc2)nc1C the results were E coli growth-2 0.652.
`COc1ccc(O)c(/C=N/NC(=O)c2ccc(CSc3nc(C)cc(C)n3)cc2)c1` gave AI-2 QS mod 52.5, Tat transport 3.4, E coli growth-1 11.3*, AddAB inh 15.7*, phage Ecoli inh 11.1*, AddAB conf 5.6, RecBCD counter 8.0*, bact viab count -2.0, RecBCD conf 1.0, Ecoli viability 1.4 and AddAB counter 5.8.
For COc1cccc(NC(=O)CN2C(=O)NC(C)(C3CC3)C2=O)c1 (configuration not stated) the results were Tat transport 6.9, E coli growth-1 -0.9, AddAB inh -0.7, phage Ecoli inh 3.2 and E coli growth-2 0.683.
Screening Cc1ccc(S(=O)(=O)NN=C(c2ccccc2)c2cccnc2)cc1 returned E coli growth-2 0.672.
